Source: PubChem BioAssay (NCATS)
Several values for one entry are separate records, joined by “and”; a condition that tells them apart may be missing. Equal values may be shown once. Inconclusive results are not listed. Entries that show only a call come without a potency. Activity calls are given as the source filed them. Unless noted, calls follow the shape of the full dose curve.

Tests used:
[1] = target: Bile acid receptor (Homo sapiens) (UniProt Q96RI1); experiment: qHTS assay for small molecule antagonists of farnesoid X receptor signaling (AID 588526)
Procedure, shortened: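 Beta-lactamase reporter antagonist mode: HEK293T FXR-UAS-bla cells, titrated compound, CDCA stimulation, 16 h 37 C, CCF4 dye 2 h RT. Data normalized to CDCA 50 uM and DMSO; Hill-fit IC50.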

[2] = target: Glucocorticoid receptor (Homo sapiens) (UniProt P04150); experiment: qHTS assay for small molecule agonists of glucocorticoid receptor signaling (AID 588532; active = well fitted curve in the direction sought with a large enough effect in the signal ratio, with a control signal flat; the % refers to the signal ratio); conditions: HeLa MMTV-bla, beta-lactamase ratio, agonist, 18 h; stronger effect = higher value; percent of dexamethasone control, DMSO zero
Procedure, shortened: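 Using MMTV-bla HeLa cells in medium with 1% stripped FBS and 25 mM HEPES, compounds were titrated and incubated overnight-length (18 h). Beta-lactamase cleavage of CCF4 was quantified by dual-emission fluorescence.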

[3] = target: Glucocorticoid receptor (Homo sapiens) (UniProt P04150); experiment: qHTS assay for small molecule antagonists of glucocorticoid receptor signaling (AID 588533; active = well fitted inhibition curve with a large enough effect in the signal ratio, with a control signal flat, not every such curve was filed as active; the % refers to the signal ratio;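 also: cells stimulated with 2 nM dexamethasone as agonist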)
Procedure, shortened: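 Antagonist-mode qHTS: compound titrations added to GRE-bla HeLa cells, then dexamethasone 2 nM final; 18 h, 37 C. CCF4 FRET fluorescence normalized to dexamethasone and DMSO; IC50 from Hill fit.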

[4] = qHTS assay for small molecule antagonists of peroxisome proliferator-activated receptor delta signaling (AID 588535; active = well fitted inhibition curve with a large enough effect in the signal ratio, with a control signal flat, not every such curve was filed as active; the % refers to the signal ratio;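 as to max response: cells co-treated with a PPAR-delta agonist as stimulator during compound exposure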); conditions: HEK293T PPARd-UAS-bla, beta-lactamase FRET ratio, 18 h; 460 nm channel
Procedure, shortened: (§1)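 Antagonist-mode qHTS using GeneBLAzer PPAR-delta-UAS-bla HEK293T cells; compound exposure 18 hrs at 37 C over a titration. Ratiometric CCF4 fluorescence at 460/530 nm; concentration-response points fitted to the Hill equation.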

[5] = target: Peroxisome proliferator-activated receptor delta (Homo sapiens) (UniProt Q03181); experiment: as above
Procedure, shortened: as §1

[6] = target: Peroxisome proliferator-activated receptor gamma (Homo sapiens) (UniProt P37231); experiment: qHTS assay for small molecule agonists of peroxisome proliferator-activated receptor gamma signaling (AID 588536; active = well fitted curve in the direction sought with a large enough effect in the signal ratio, with a control signal flat, not every such curve was filed as active; the % refers to the signal ratio)
Procedure, shortened: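 Beta-lactamase reporter read-out: CCF4 fluorescence (ex 405, em 460/530 nm) after 2 h at RT. HEK293 GeneBLAzer cells were treated for 16 h at 37 C. Hill fits gave EC50 and efficacy versus 2 uM rosiglitazone (100%) and DMSO (0%).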

[7] = target: Peroxisome proliferator-activated receptor gamma (Homo sapiens) (UniProt P37231); experiment: qHTS assay for small molecule antagonists of peroxisome proliferator-activated receptor gamma signaling (AID 588537; active = well fitted inhibition curve with a large enough effect in the signal ratio, with a control signal flat, not every such curve was filed as active; the % refers to the signal ratio;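 also: reporter cells co-stimulated with 50 nM rosiglitazone agonist during compound treatment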)
Procedure, shortened: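 Cell-based beta-lactamase assay; GW9662 served as the antagonist control. Stimulation used rosiglitazone, final 50 nM, 16 h, 37 C.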

[8] = target: Vitamin D3 receptor (Homo sapiens) (UniProt P11473); experiment: qHTS assay for small molecule antagonists of vitamin D receptor signaling (AID 588541);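 also: receptor activated by calcitriol during compound treatment; series mostly up to about 77 µM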
Procedure, shortened: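 Antagonist-mode beta-lactamase reporter assay: HEK293T VDR-UAS-bla cells were exposed to titrated compound alongside 1-alpha,25-dihydroxyvitamin D3 at 3 nM final for 16 h. Values were normalized to the 50 nM agonist control and DMSO basal, with IC50 and efficacy from Hill equation fits.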

[9] = target: Vitamin D3 receptor (Homo sapiens) (UniProt P11473); experiment: qHTS assay for small molecule agonists of vitamin D receptor signaling (AID 588543)
Procedure, shortened: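 VDR-UAS-bla HEK293T cells, 2000/well, 2% charcoal-stripped FBS; compound titration 16 h at 37 C; CCF4 beta-lactamase ratio read. Normalized to 50 nM 1-alpha,25-dihydroxyvitamin D3 (100%) and DMSO; Hill fit gives EC50, efficacy.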

[10] = qHTS assay for small molecule agonists of retinoid X receptor alpha signaling (AID 588544); conditions: HEK293T RXRa-UAS-bla, beta-lactamase reporter, 18 h; 530 nm emission
[11] = target: Retinoic acid receptor RXR-alpha (Homo sapiens) (UniProt P19793); experiment: as above
[12] = target: Thyroid hormone receptor beta (Homo sapiens) (UniProt P10828); experiment: qHTS assay for small molecule agonists of thyroid hormone receptor beta signaling (AID 588545)
Procedure, shortened: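 Compounds were tested as agonists in TR-UAS-bla-GripTite HEK 293 cells. After 18 hrs at 37 C, CCF4 substrate was added and fluorescence read after 2 hrs at room temperature.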

[13] = qHTS assay for small molecule antagonists of retinoid X receptor alpha signaling (AID 588546; active = well fitted inhibition curve with a large enough effect in the signal ratio, with a control signal flat, not every such curve was filed as active; the % refers to the signal ratio;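 also: cells stimulated with 9-cis-retinoic acid as agonist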); conditions: HEK293T RXRa-UAS-bla, beta-lactamase ratio, antagonist mode; measured here: W530 green channel, cytotoxicity proxy
Procedure, shortened: (§2)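 Beta-lactamase reporter inhibition, read as CCF4 fluorescence ratio (ex 405, em 460/530 nm) after 2 h at RT. HEK293T UAS-bla cells, 2500/well, were stimulated with 9-cis-RA at 500 or 100 nM final alongside test compound for 18 h at 37 C.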

[14] = target: Retinoic acid receptor RXR-alpha (Homo sapiens) (UniProt P19793); experiment: as above; conditions: HEK293T RXRa-UAS-bla, beta-lactamase ratio, antagonist mode
Procedure, shortened: as §2

[15] = target: Thyroid hormone receptor beta (Homo sapiens) (UniProt P10828); experiment: qHTS assay for small molecule antagonists of thyroid hormone receptor beta signaling (AID 588547; active = well fitted inhibition curve with a large enough effect in the signal ratio, with a control signal flat, not every such curve was filed as active; the % refers to the signal ratio;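 also: cells stimulated with 0.4 nM T3 agonist during compound exposure; series mostly up to about 77 µM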); conditions: TR-UAS-bla HEK293, beta-lactamase ratio, antagonist mode, 18 h
Procedure, shortened: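 Inhibition of T3-driven (0.4nM final) beta-lactamase reporter activity was measured over 0.59 nM to 92 uM compound after 18 h at 37 C. The cells were GripTite HEK293 TR-UAS-bla in charcoal/dextran-stripped serum, with CCF4 ratio read-out and IC50 from Hill fits.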

[16] = target: Voltage-gated inwardly rectifying potassium channel KCNH2 (Homo sapiens) (UniProt Q12809); experiment: qHTS Assay for Small Molecule Inhibitors of the Human hERG Channel Activity (AID 588834; active = well fitted inhibition curve with a large enough effect;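 also: top concentration of the series differs between compounds; lower thallium flux fluorescence means stronger hERG block; nearly all actives have a fitted effect of over 50% in size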)
Procedure, shortened: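 Thallium serves as surrogate for K+ influx through BacMam-delivered hERG in U2OS cells. Compounds are added for about 10 minutes after dye loading; stimulation buffer then starts flux, monitored kinetically on FDSS.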

[17] = qHTS assay for small molecule agonists of the antioxidant response element (ARE) signaling pathway (AID 651741; active = well fitted activation curve with a large enough effect in the signal ratio; the % refers to the signal ratio)
Procedure, shortened: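 Agonist activity is measured as ARE-driven beta-lactamase expression in a stable HepG2 reporter line, using 16 h compound treatment at 37 C and a FRET substrate fluorescence readout after 2 h.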

[18] = qHTS assay for small molecule activators of the p53 signaling pathway (AID 651743; active = well fitted activation curve with a large enough effect in the signal ratio, not every such curve was filed as active; the % refers to the signal ratio; also: series mostly up to about 92 µM); conditions: HCT-116 p53RE-bla, beta-lactamase FRET ratio, 16 h; stronger effect = higher value
Procedure, shortened: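 A beta-lactamase reporter under p53 response element control, stably carried by HCT-116 cells, reported pathway activation. Test compounds were applied for 16 hours at 37 C, and fluorescence was measured 2 hours after adding the B/G FRET substrate.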

[19] = qHTS assay for small molecule activators of the nuclear factor-kappa B (NF-kB) signaling pathway (AID 651749; active = well fitted activation curve with a large enough effect in the signal ratio; the % refers to the signal ratio; also: series mostly up to about 77 µM); conditions: NF-kB-bla ME-180 cells, beta-lactamase FRET ratio, 16 h; stronger effect = higher value
Procedure, shortened: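 FRET-based beta-lactamase detection in ME-180 cells reports NF-kB response-element-driven transcription following overnight (16 hr) compound treatment.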

[20] = target: Androgen receptor (Homo sapiens) (UniProt P10275); experiment: qHTS assay for small molecule antagonists of androgen receptor signaling (AID 588516; active = well fitted curve in the direction sought with a large enough effect in the signal ratio, with a control signal flat, not every such curve was filed as active; the % refers to the signal ratio)
Procedure, shortened: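 AR-UAS-bla GripTite HEK 293 cells (2000/well) treated with compound titrations plus 10 nM R1881 for 16 h at 37C. Beta-lactamase read by CCF4 FRET (460/530 nm); IC50 from Hill fits, normalized to R1881 and DMSO control wells.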

Sequence of Bile acid receptor (Homo sapiens) (Q96RI1 whole entry, looked up): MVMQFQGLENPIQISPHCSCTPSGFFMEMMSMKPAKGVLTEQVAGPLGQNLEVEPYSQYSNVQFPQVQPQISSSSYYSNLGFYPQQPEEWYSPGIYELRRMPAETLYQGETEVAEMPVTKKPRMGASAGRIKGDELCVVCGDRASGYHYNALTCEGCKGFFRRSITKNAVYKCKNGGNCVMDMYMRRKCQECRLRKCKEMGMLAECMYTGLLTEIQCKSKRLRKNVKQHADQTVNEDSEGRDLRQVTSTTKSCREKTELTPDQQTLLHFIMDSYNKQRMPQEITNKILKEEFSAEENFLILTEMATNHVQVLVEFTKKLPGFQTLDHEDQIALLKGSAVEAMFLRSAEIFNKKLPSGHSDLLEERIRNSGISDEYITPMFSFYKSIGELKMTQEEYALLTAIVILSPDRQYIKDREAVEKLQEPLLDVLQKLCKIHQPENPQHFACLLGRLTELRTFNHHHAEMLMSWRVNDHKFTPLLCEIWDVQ
Sequence of Voltage-gated inwardly rectifying potassium channel KCNH2 (Homo sapiens) (Q12809 whole entry, looked up): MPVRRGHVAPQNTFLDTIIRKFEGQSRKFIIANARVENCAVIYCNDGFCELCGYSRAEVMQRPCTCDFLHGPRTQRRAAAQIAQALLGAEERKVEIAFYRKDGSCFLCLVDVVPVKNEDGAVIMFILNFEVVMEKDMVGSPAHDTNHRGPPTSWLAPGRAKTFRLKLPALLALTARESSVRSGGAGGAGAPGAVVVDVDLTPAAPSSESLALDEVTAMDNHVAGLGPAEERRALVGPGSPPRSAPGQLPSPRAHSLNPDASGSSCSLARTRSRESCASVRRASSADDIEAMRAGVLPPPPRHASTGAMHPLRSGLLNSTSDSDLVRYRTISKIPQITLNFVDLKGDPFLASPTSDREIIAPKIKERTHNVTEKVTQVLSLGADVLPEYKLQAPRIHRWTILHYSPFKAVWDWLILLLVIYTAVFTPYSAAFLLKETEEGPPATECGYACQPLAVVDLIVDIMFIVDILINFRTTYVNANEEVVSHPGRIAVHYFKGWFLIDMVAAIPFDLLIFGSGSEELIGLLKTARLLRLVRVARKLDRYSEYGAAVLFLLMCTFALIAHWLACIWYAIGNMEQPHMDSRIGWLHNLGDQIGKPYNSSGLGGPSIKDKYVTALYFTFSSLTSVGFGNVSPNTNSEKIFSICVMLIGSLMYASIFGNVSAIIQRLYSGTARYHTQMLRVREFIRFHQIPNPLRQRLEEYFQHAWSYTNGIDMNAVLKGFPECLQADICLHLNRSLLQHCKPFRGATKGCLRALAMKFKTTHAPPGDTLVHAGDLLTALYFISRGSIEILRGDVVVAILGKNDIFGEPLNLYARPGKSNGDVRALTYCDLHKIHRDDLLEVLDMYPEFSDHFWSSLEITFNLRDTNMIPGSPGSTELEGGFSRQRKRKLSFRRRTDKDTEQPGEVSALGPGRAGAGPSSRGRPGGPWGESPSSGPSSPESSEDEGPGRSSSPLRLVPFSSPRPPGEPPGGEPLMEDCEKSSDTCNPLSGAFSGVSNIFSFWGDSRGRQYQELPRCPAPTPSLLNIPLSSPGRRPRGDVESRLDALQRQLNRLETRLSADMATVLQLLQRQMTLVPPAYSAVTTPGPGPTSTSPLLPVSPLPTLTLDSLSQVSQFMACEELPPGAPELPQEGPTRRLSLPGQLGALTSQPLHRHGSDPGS
Sequence of Vitamin D3 receptor (Homo sapiens) (P11473 whole entry, looked up): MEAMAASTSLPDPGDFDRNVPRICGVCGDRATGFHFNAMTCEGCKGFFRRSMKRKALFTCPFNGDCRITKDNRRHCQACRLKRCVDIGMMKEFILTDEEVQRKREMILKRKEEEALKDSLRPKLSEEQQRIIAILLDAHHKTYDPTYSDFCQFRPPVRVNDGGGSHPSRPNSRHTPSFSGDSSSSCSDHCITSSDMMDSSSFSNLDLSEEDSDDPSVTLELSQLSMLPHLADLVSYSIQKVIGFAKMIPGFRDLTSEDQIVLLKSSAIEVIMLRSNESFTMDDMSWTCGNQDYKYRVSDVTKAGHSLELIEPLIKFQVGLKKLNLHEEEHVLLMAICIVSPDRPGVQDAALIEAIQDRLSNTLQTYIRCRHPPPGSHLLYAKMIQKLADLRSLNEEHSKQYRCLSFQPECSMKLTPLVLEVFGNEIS
Sequence of Peroxisome proliferator-activated receptor delta (Homo sapiens) (Q03181 whole entry, looked up): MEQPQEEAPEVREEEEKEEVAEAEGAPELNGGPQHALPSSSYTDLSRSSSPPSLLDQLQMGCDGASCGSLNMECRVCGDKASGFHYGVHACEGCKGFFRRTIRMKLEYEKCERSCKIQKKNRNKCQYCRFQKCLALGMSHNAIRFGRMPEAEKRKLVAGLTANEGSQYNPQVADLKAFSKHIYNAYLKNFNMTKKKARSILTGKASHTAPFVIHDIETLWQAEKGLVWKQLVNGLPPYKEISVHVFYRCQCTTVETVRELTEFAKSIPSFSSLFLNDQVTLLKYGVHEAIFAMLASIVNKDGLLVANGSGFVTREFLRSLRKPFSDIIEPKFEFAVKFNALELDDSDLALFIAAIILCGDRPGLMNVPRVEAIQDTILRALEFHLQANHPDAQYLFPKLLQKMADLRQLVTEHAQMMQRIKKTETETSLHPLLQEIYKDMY
Sequence of Glucocorticoid receptor (Homo sapiens) (P04150 whole entry, looked up): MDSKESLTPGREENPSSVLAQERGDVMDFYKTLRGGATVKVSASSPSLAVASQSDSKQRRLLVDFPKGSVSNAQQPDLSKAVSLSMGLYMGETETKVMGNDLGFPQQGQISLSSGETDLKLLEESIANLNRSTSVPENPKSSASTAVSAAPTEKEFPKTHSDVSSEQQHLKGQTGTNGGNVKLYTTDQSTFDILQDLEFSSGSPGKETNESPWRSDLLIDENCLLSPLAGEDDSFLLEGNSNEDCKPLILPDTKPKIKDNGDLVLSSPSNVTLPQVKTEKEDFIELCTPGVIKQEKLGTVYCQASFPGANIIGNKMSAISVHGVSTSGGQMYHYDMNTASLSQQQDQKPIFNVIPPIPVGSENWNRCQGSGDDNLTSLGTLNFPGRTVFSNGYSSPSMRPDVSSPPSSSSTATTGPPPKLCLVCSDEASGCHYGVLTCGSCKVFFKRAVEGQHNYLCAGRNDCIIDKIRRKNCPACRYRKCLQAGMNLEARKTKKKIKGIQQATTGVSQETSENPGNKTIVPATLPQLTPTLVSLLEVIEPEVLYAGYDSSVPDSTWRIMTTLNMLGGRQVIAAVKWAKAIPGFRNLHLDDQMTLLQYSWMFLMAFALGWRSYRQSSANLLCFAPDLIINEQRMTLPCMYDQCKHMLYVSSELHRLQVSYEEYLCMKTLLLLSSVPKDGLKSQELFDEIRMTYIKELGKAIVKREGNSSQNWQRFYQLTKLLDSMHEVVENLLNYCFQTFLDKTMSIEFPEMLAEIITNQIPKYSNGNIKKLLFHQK
Sequence of Peroxisome proliferator-activated receptor gamma (Homo sapiens) (P37231 whole entry, looked up): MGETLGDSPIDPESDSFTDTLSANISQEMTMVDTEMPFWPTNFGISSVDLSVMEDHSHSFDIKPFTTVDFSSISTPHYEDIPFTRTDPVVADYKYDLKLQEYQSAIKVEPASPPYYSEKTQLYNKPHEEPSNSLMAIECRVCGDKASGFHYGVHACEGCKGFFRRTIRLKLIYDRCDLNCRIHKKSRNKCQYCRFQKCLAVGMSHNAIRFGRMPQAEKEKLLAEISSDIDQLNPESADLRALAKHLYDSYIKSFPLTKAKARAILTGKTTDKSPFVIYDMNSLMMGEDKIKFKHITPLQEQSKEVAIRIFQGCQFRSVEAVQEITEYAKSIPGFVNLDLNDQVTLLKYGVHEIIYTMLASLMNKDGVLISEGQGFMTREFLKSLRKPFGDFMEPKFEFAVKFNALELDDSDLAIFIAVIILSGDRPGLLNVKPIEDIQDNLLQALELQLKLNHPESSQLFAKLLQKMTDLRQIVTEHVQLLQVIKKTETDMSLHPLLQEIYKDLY
Sequence of Thyroid hormone receptor beta (Homo sapiens) (P10828 whole entry, looked up): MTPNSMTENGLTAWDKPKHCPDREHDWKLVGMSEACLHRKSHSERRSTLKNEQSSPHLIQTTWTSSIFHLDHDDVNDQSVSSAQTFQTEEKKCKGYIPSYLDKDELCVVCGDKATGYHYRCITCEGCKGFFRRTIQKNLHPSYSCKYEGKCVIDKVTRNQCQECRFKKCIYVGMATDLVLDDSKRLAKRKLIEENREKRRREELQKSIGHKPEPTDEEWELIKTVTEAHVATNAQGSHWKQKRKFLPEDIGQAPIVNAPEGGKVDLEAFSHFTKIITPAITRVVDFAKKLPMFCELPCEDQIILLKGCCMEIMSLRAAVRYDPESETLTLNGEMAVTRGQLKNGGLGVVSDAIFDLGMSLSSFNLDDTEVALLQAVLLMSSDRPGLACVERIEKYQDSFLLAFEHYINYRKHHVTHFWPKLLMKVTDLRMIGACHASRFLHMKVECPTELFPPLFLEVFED
Sequence of Retinoic acid receptor RXR-alpha (Homo sapiens) (P19793 whole entry, looked up): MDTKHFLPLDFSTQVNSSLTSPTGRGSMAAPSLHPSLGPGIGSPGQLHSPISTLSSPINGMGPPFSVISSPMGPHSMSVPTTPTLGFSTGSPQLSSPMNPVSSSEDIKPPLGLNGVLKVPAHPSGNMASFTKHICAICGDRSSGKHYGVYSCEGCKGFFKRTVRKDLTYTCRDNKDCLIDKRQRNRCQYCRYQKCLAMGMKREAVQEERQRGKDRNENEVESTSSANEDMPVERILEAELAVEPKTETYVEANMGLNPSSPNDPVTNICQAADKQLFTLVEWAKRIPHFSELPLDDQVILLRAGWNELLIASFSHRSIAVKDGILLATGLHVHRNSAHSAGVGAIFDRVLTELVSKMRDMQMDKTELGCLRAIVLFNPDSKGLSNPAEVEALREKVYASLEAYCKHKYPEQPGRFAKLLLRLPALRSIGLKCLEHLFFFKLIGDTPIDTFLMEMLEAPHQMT

| SMILES | outcome [1] | activation [2] | outcome [3] | max response [4] | Potency [5] | outcome [6] | outcome [7] | outcome [8] | outcome [9] | max response [10] | outcome [11] | outcome [12] | max response [13] | max response [14] | activity change % (negative = inhibition) [15] | Potency [16] | Potency [17] | activation [18] | activation [19] | outcome [20] |
| --- | --- | --- | --- | --- | --- | --- | --- | --- | --- | --- | --- | --- | --- | --- | --- | --- | --- | --- | --- | --- |
| Clc1ccc(Cl)c(Cl)c1Cl | inactive | 16% (inactive) and -12% (inactive) | inactive | 9.65% and -40.7% | inactive | inactive | inactive | inactive | inactive | -17% and 0.458% | inactive | inactive | 6.74% and -2.64% | 10.9% (inactive) and -11.3% (inactive) | 26.9% (inactive) | inactive | inactive | -4.49% (inactive) and 4.59% (inactive) | 0.56% (inactive) and -0.536% (inactive) |  |
| CCC(C)(C)C(=O)O | inactive | -7.32% (inactive) | inactive | -22.2% | inactive | inactive | inactive | inactive | inactive | -9.68% | inactive | inactive | -3.08% | 6.62% (inactive) | -3.87% (inactive) |  | inactive | 0.0165% (inactive) | -0.114% (inactive) |  |
| CC(C=O)Cc1ccc(C(C)(C)C)cc1 (configuration not stated) | inactive | -5.34% (inactive) | inactive | 41.6% | inactive | inactive | inactive | inactive | inactive | -4.78% and -12.5% | inactive | inactive | 2.84% and -3.45% | -0.768% (inactive) and 2.1% (inactive) | 4.73% (inactive) and 0.44% (inactive) |  | inactive | 3.13% (inactive) and -1.47% (inactive) |  | inactive |
| Nc1cc(S(=O)(=O)O)ccc1O |  |  | inactive | 15.9% | inactive | inactive |  | inactive | inactive | 6.72% | inactive | inactive | 0.685% | 10% (inactive) | 6.95% (inactive) | inactive | inactive | -1.55% (inactive) |  | inactive |
| ClCCl |  |  |  | 23.4% | inactive | inactive |  | inactive | inactive | -5.75% | inactive | inactive | 3.57% | 5.83% (inactive) | 0.0464% (inactive) | inactive | inactive | -4.34% (inactive) |  | inactive |
| Cc1ccc(N(C)C)cc1 |  |  | inactive | 17.3% | inactive | inactive |  | inactive | inactive | 5.65% | inactive |  | -1.89% | 25.4% (inactive) | 13.9% (inactive) | inactive | inactive | -2.63% (inactive) | -0.0617% (inactive) | inactive |
| Nc1cccc([N+](=O)[O-])c1 | inactive | 0.474% (inactive) | inactive |  |  | inactive | inactive |  |  | -3.08% | inactive |  | -9.54% | 1.86% (inactive) | -4.44% (inactive) | inactive |  | -4.7% (inactive) |  | inactive |
| Cc1cccc([N+](=O)[O-])c1C(=O)O | inactive | 4.26% (inactive) | inactive | 7.62% | inactive | inactive | inactive | inactive | inactive | -20.5% | inactive | inactive | -4.5% | -0.976% (inactive) | 13.9% (inactive) | inactive | inactive | -3.44% (inactive) |  |  |
| COc1cccc2sc(N)nc12 | inactive |  |  | -34.4% |  | inactive |  | inactive | inactive | 2.8% | inactive | inactive | -11.1% | -10.9% (inactive) | -20.5% (inactive) | inactive | inactive |  | 0.198% (inactive) | inactive |
| CC(=C/C=C/C(C)=C/C=C/C=C(C)/C=C/C=C(C)/C=C/C(=O)O)/C=C/C(=O)O | inactive | -6.11% (inactive) | inactive | 11.7% | inactive | inactive | inactive | inactive | inactive | -15.4% | inactive | inactive | -2.63% | -3.15% (inactive) | -8.7% (inactive) | inactive |  | -0.825% (inactive) | -0.299% (inactive) | inactive |
| CCCOCC(C)OCC(C)O (configuration not stated) | inactive |  | inactive | -11.5% | inactive | inactive |  | inactive |  | -0.324% | inactive | inactive | -4.87% | 13.7% (inactive) | 6.45% (inactive) | inactive | inactive | -5.61% (inactive) | -1.44% (inactive) | inactive |
| CCN(Cc1ccccc1)c1ccccc1 |  |  |  |  |  | inactive | inactive |  |  | -15.3% | inactive |  | -8.88% | -8.29% (inactive) |  |  |  | 1.3% (inactive) |  | inactive |
| c1ccsc1 |  |  | inactive | -2.14% | inactive | inactive |  | inactive |  | -5.29% | inactive | inactive | -0.2% | -6.87% (inactive) | -13.7% (inactive) | inactive | inactive | 1.47% (inactive) | 0.633% (inactive) | inactive |
| Cc1ccc(C)cc1 | inactive | -0.888% (inactive) | inactive | -6.55% |  |  |  | inactive | inactive | 4.64% | inactive |  | -6.14% | 34.4% (inactive) | 2.43% (inactive) |  | inactive | -3.21% (inactive) |  | inactive |
